Sampled rows, rich in hits. Any-hit rate of the full collection: about 2.3%.
MEKK2 mut-MEK5 = MEK5 binding signal on mutant MEKK2 PB1, primary screen, biochemical, multiplex bead flow cytometry, Alexa488-MEK5; hit rate 0.35% among 290,000; Alexa488-MEK5 binding to MEKK2 mutant; percent response, % at 10 µM; AID 1530, 2009; in the data active = percent response above about 24%, passing the limit was not always enough
MEKK3 PB1 HTS = modulators of MEKK3-MEK5 PB1 binding, primary screen, biochemical, wildtype MEKK3, multiplex bead flow cytometry, Alexa488-MEK5. Mitogen-activated protein kinase kinase kinase 3 (Homo sapiens), Q99759. hit rate 1.4% among 290,000. bead-based flow cytometry, Alexa488-MEK5 binding to MEKK3; actives lie on both sides; 0 = blocked by unlabeled MEK5, 100 = vehicle. binding response (% of control), % at 10 µM. AID 1529, 2009;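 active = binding response more than 3 SD above or below the average of its plate-row segment, actives on both sides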;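 note: Alexa488 bead fluorescence after subtracting the streptavidin-only scavenger bead signal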
Target sequence (Q99759 whole entry, looked up): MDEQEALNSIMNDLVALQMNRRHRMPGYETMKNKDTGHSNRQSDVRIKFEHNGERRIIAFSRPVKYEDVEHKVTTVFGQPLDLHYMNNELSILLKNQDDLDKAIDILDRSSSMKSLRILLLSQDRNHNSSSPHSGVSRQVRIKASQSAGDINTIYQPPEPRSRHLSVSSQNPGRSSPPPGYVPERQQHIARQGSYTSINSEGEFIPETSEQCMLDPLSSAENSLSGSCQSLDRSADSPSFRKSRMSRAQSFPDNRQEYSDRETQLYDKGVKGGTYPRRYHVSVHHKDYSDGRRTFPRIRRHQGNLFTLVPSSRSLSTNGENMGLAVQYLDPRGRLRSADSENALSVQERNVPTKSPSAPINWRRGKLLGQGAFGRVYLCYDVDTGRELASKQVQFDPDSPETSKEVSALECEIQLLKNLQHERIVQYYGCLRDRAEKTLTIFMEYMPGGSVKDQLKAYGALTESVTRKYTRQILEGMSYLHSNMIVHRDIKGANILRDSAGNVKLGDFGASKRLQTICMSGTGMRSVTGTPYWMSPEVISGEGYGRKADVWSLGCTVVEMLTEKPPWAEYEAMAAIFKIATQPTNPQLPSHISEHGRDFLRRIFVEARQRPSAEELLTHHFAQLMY
MEKK2wt PB1 HTS = modulators of MEK5 binding to wildtype MEKK2, primary screen, biochemical, multiplex bead flow cytometry, Alexa488-MEK5; Mitogen-activated protein kinase kinase kinase 2 (Homo sapiens), Q9Y2U5; AID 1531, 2009; hit rate 1.1% among 290,000; Alexa488-MEK5 binding to MEKK2 WT; actives lie on both sides; binding response (% of control), % at 10 µM; in the data active = binding response below about 67% or above about 130%
UBC13 inh = UBC13 polyubiquitin chain formation inhibitors, primary screen, biochemical, TR-FRET, uHTS; hit rate 0.47% among 330,000; Ubiquitin-conjugating enzyme E2 N (Homo sapiens), P61088; AID 485273, 2010; inhibition, % at 20 µM; in the data active = inhibition above about 45%, passing the limit was not always enough
MEKK2wt confirm = modulators of MEK5 binding to wildtype MEKK2, confirmation, biochemical, single concentration, multiplex bead flow cytometry; shares compounds with MEKK3 PB1 HTS; Alexa488-MEK5 binding to MEKK2 WT; actives lie on both sides; binding response (% of control), % at 10 µM; hit rate 2.4% among 5,900; AID 1892, 2009; in the data active = binding response below about 16% or above about 210%; inactive = in between
MEKK2mut-MEK5 = mutant MEKK2 PB1-MEK5 binding signal retest – biochemical, single concentration, multiplex bead flow cytometry, confirmation | shares compounds with MEKK3 PB1 HTS | Alexa488-MEK5 binding to MEKK2 mutant | percent response, % at 10 µM | hit rate 2% among 5,900; in the data active = percent response mostly above about 71%, no sharp cut-off; inactive = mostly below about 38%;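 note: higher means compound restores mutant binding toward wildtype level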
MEKK3 confirm = MEKK3 wild-type PB1 binding to MEK5, inhibitors, confirmation, biochemical, bead multiplex flow cytometry, single concentration, wildtype; hit rate 1.8% among 5,900; binding response (% of control), % at 10 µM; Alexa488-MEK5 binding to MEKK3; active compounds read low; shares compounds with MEKK3 PB1 HTS;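 active = binding response below 72% of control, or above a set upper limit, though filed actives all read lower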;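 note: lower values mean stronger disruption of MEK5 binding to MEKK3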
Casp3 counter = CASP3 inhibitor validation, counterassay for project on UBE2N polyubiquitination blockers, biochemical, one dose. shares compounds with UBC13 inh. Recombinant caspase-3, Caspase-Glo 3/7 luminescence, 60 min. inhibition, % at 20 µM. hit rate 4% among 1,400. AID 488856, 2010;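 active = mean inhibition across replicates above about 26%, limit read from the data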
UBC13 conf = UBC13 polyubiquitination inhibitors, single-point retest, confirmation, biochemical, TR-FRET, single concentration; shares compounds with UBC13 inh; inhibition, % at 10 µM; hit rate 68% among 1,400; AID 488859, 2010; in the data active = inhibition above about 45%
Hits are given with their value; n = inactive; x = no result given; ! = not active in a repeat; [ ] = another dose, or the depositor's remark.

SMILES	MEKK2 mut-MEK5	MEKK3 PB1 HTS	MEKK2wt PB1 HTS	UBC13 inh	MEKK2wt confirm	MEKK2mut-MEK5	MEKK3 confirm	Casp3 counter	UBC13 conf
C#CCOCCOCCOCCNc1nc(N2CCN(C(=O)C(Cc3ccc(O)cc3)n3cc(C(N)CC(C)C)nn3)CC2)nc(N2CCN(C(=O)C(Cc3cc4ccccc4[nH]3)n3cc(C(N)Cc4ccc(O)cc4)nn3)CC2)n1 (centres undefined)	112.0	n	258.0	78.4	221.0	86.0	n	n	59.2
Cc1nc2sc(C(N)=O)c(N)c2c2c1CCCC2	n	n	n	n	x	x	x	x	x
Cc1ccc(SCCC(=O)NNC(=O)c2ccccc2F)cc1	x	x	x	n	x	x	x	x	x
Cc1ccc(Cn2nc3c4cc(F)ccc4n(Cc4ccc(F)cc4)cc-3c2=O)cc1	n	n	n	n	x	x	x	x	x
CCC[C@H](CN[C@@H](CNC)[C@H](C)CC)NCCc1cc(C(F)(F)F)cc(C(F)(F)F)c1	n	n	158.0	85.5	n	n	n	n	73.1
OC(CCCN1CCC(O)(c2ccc(Cl)cc2)CC1)c1ccc(F)cc1 (centres undefined)	n	n	n	n	x	x	x	x	x
Cc1cccc(N2CCN(C(=O)COc3cc(=O)n(C)c4ccccc34)CC2)c1C	n	n	n	n	x	x	x	x	x
CSc1nnc(-c2cc(C)on2)n1-c1ccccc1	n	n	n	n	x	x	x	x	x
CN1CCN(CCCN2c3ccccc3Sc3ccc(Cl)cc32)CC1	n	n	188.0!	96.9	n	n	n	n	99.0
CCC[C@@H](CN[C@@H](CNC)[C@H](C)CC)NCC1CCC(C(C)(C)C)CC1 (some centres undefined)	n	n	148.0	63.4	n	n	n	n	60.6
COc1ccc2nc(C)cc(N/N=C/c3ccc(F)cc3)c2c1	59.0	69.0[inhibitor]	160.0	97.0	211.0	n	n	n	113.4
CCCCCCCCCCOC(=O)Cn1c(COc2ccccc2)[n+](C)c2ccccc21	61.0	n	226.0	58.8	230.0	84.0	n	n	69.8
CCN(CC)CCNC(=O)c1ccc(NC(=O)c2cccc(S(=O)(=O)Nc3ccc(C)cc3)c2)cc1	n	n	n	n	x	x	x	x	x
CC(C)NCC(O)COC1CCC(C(C)(C)C)CC1 (centres undefined)	n	n	n	n	x	x	x	x	x
OCCN1CCN(CCCN2c3ccccc3Sc3ccc(C(F)(F)F)cc32)CC1	n	n	175.0	86.9	n	n	n	n	92.1
C#CCOCCOCCOCCNc1nc(N2CCN(C(=O)[C@H](CCCCN)n3cc([C@@H](N)C(C)CC)nn3)CC2)nc(N2CCN(C(=O)[C@H](Cc3cc4ccccc4[nH]3)n3cc([C@@H](N)CC(C)C)nn3)CC2)n1 (some centres undefined)	93.0	n	237.0	99.9	n	n	n	n	116.5
C#CCOCCOCCOCCNc1nc(N2CCN(C(=O)[C@H]([C@@H](C)CC)n3cc([C@@H](N)Cc4ccc(O)cc4)nn3)CC2)nc(N2CCN(C(=O)[C@H](Cc3ccc(O)cc3)n3cc([C@@H](N)CC(C)C)nn3)CC2)n1	n	n	181.0	45.3	n	n	n	n	n
Cc1ccc(C(=O)N/C(=C\c2ccc(-c3ccc(Cl)cc3)o2)C(=O)NCCCN(C)C)cc1	n	43.0[inhibitor]	n	47.4	n	n	n	n	70.1
CCCCN1C(=N)N([C@@H](CCC)CN2CCC[C@H]2CN2C(N)=NC[C@H]2C(C)C)C[C@H]1[C@H](C)CC	x	x	x	n	x	x	x	x	x
Cc1cc(C)cc(N(CCC#N)C(=O)COC(=O)C2CCN(c3ccc(C(F)(F)F)cn3)CC2)c1	x	x	x	n	x	x	x	x	x
CCn1c(SCC(=O)Nc2ccc(OC)c(S(=O)(=O)N3CCCCC3)c2)nnc1C1CC1	x	x	x	n	x	x	x	x	x
CCc1ccc2nc(N(CCCN(C)C)C(=O)c3ccc(S(=O)(=O)N4CCc5ccccc5C4)cc3)sc2c1	28.0	n	176.0	87.4	n	n	n	n	113.6
COc1ccc(CCN2CCC(Nc3nc4ccccc4n3Cc3ccc(F)cc3)CC2)cc1	38.0	n	150.0	48.1	n	n	n	n	n
CCCCCCCCCCOC(=O)Cn1c(COc2cccc(C)c2)[n+](C)c2ccccc21	112.0	123.0	402.0	51.5	254.0	90.0	n	n	67.8
CCCCn1c(N)c(N(CC(C)C)C(=O)C2=NN(c3cc(C)ccc3C)C(=O)CC2)c(=O)[nH]c1=O	x	x	x	n	x	x	x	x	x
SMILES	MEKK2 mut-MEK5	MEKK3 PB1 HTS	MEKK2wt PB1 HTS	UBC13 inh	MEKK2wt confirm	MEKK2mut-MEK5	MEKK3 confirm	Casp3 counter	UBC13 conf
CCN(c1ccccc1)S(=O)(=O)c1c(C)noc1C	x	x	x	n	x	x	x	x	x
NC(=NCCCCCCN=C(N)/N=C(\N)Nc1ccc(Cl)cc1)/N=C(\N)Nc1ccc(Cl)cc1	96.0	n	345.0	110.8	268.0	121.0	n	n	118.3
CN[C@H]1CC[C@@H](c2ccc(Cl)c(Cl)c2)c2ccccc21	n	n	176.0!	x	n	n	n	n	x
Cc1cc(C2N=C(N)Nc3nc4ccccc4n32)c(C)n1-c1ccccc1Cl (centres undefined)	26.0	n	138.0	46.3	n	n	n	n	55.4
C=CCNC(=S)NNC(=O)c1ccc(OCCC)cc1	n	n	n	n	x	x	x	x	x
COc1ccc(OC)c2c1cc(C(=O)N[C@H](C(=O)N1CCC(C(=O)O)CC1)C(C)C)n2C	n	n	n	x	x	x	x	x	x
CC(C)(c1ccccc1)c1ccc(OCC(O)CNC2CCN(Cc3ccccc3)CC2)cc1 (centres undefined)	62.0	n	252.0	63.1	n	n	n	n	70.0
CCNc1nc(OC)nc(N(OC)S(=O)(=O)c2ccc(C)cc2)n1	n	n	n	n	x	x	x	x	x
CCCCCCCCCCOC(=O)Cn1c(COc2ccccc2C)[n+](C)c2ccccc21	141.0	n	293.0	45.2	254.0	150.0	n	n	n
CC1Cc2cc(-c3csc(NC(=O)Cc4cccs4)n3)ccc2N1S(C)(=O)=O (centres undefined)	x	x	x	n	x	x	x	x	x
C=CCNc1nc(N)c([N+](=O)[O-])c(NCCO)n1	n	n	n	n	x	x	x	x	x
COc1ccc(/C=C2\Sc3ccc(C(=O)N4CCN(Cc5ccccc5)CC4)cc3N(C)C2=O)cc1OC	n	n	n	n	x	x	x	x	x
CN(C)CCNc1oc(COc2ccc(Cl)cc2Cl)nc1C#N	55.0	n	170.0	90.8	n	n	n	n	97.6
Cc1ccc2nc(N(CCCN(C)C)C(=O)c3ccc4c(c3)CCCC4)sc2c1	n	n	191.0	66.2	n	n	n	n	68.6
CC(CN1CCCCC1)C(=O)NNC(=O)C12CC3CC(CC(C3)C1)C2 (centres undefined)	n	n	n	n	x	x	x	x	x
CCN(CC)CCNC(=O)c1cc2c(s1)-c1ccccc1SC2	25.0	n	146.0	50.5	n	n	n	n	53.4
Cc1ccc(C(=O)C[n+]2ccc(Cc3ccccc3)cc2)cc1	n	n	n	n	x	x	x	x	x

Source: PubChem BioAssay (several laboratories)
